63 compounds from PubChem BioAssay AID1259343 (VanderVen Lab, College of Veterinary Medicine, Cornell …, 2017) can be followed below.

In all, about 6,200 compounds went through this assay and about 2,900 (47%) were called active. So high a share suggests a set chosen from earlier hits. Some of the results follow. A number with no mark means an inactive call. Cut-off read from the data, not from the text of the source: active = inhibition above about 50%; inactive = the rest.

The test can be described thus: Mycobacterium tuberculosis growth inhibition, primary screen (AID 1259343). The note with it: inhibition: at 10 µM, hits give high values; outcome: 10 uM.
For orientation: inhibition means the change of the read-out against control, counted positive when it falls. For the compound `CC(C(=O)Nc1cccc(Cl)c1)N(C)Cc1cccs1` (stereo not drawn), the inhibition is 5%.
Consider `CCCCNC(=S)NN=Cc1ccc(C)s1`, for which the inhibition was 71% (active).
Consider `O=C(Cc1ccc(Cl)cc1)NCCSc1ncc(-c2ccccc2)[nH]1`, for which the inhibition was 60.9% (active).
The figure for `CCc1ccc(N2C(=O)C3N=NN(Cc4cccc(C)c4)C3C2=O)cc1` (stereo not drawn) is 67.8% (active).
The figure for `CCCNC(=O)COc1c(Cl)cc(Cl)c2ccc(C)nc12` is 72.1% (active).
The figure for `COc1ccc(C2CC(=O)C3=C(C2)NC(C)=C(C#N)C3c2ccc(Cl)c(Cl)c2)cc1` (stereo not drawn) is -9.69%.
Consider `CC(NS(=O)(=O)CC1CCCCC1)c1cc2ccccc2o1` (stereo not drawn), for which the inhibition was 91.2% (active).
To `Clc1ccc(OCC2CCCNC2)c2ccccc12` (stereo not drawn) belongs 77.8% (active); to `Cc1nc(-n2nc(C3CC3)cc2NC(=O)c2ccccc2F)[nH]c(=O)c1C`, -15.9%; to `CSc1ccc(C=CC(=O)c2ccc3c(c2)OCCO3)cc1`, -10.1%.
To `C=C(C)CSc1nnc2c(n1)[nH]c1ccccc12` belongs 61.6% (active); to `O=C(CSc1ncnc2c1cnn2-c1ccc(F)cc1)Nc1ccon1`, 68.2% (active).
The figure for `CC(=O)N1CCc2cc(-c3nc(COc4ccccc4)sc3C)ccc21` is 37.8%; for `O=C1NC(c2sc3ccccc3c2Cl)Nc2ccccc21` (stereo not drawn) it is 28.9%; for `OCc1ccc(Oc2ccc(Br)cc2)c(F)c1` it is 94.1% (active).
Turning to `O=C(Nc1ccc(C(=O)O)c(O)c1)c1cc(Cl)cc(Cl)c1`, the inhibition is 25.6%.
To `COc1ccc(COc2ccc(Cl)cc2C(N)=O)cc1F` belongs 27.6%; to `CN(C)CC/C=C1\c2ccccc2Sc2ccc(Cl)cc21`, 90.1% (active).
To `O=C(Nc1cccc(O)c1)c1nn2c(C(F)(F)F)cc(-c3ccccc3)nc2c1Cl` belongs -37.9%.
The figure for `Cc1nc(-n2nc(-c3ccco3)cc2NC(=O)c2c(F)cccc2F)[nH]c(=O)c1C` is 99.8% (active).
In the case of `CCN(C(=O)c1ccc2c(=O)n(CC)c(=O)[nH]c2c1)c1ccccc1C`, the inhibition is -22.1%.
To `CCc1cc(=O)[nH]c(-n2nc(C)cc2NC(=O)/C=C/c2ccc3c(c2)OCO3)n1` belongs 100% (active).
The figure for `O=C(NCC1CCC2(CC1)OCCO2)c1ccc(Cl)cc1F` is -19.8%; for `O=C(Nc1cc(C(F)(F)F)no1)c1ccc(Cl)cc1F` it is 97.8% (active).
To `Cc1cc(S(=O)(=O)NC2CCCCC2C)ccc1Cl` (stereo not drawn) belongs 14.4%; to `N#CC(C#N)=Cc1ccc(-c2ccc(F)cc2)o1`, -20.9%; to `FC(F)(F)c1cccc(-c2nnn(Cc3ncc(-c4ccccc4)o3)n2)c1`, 58.2% (active).
With `N#Cc1ccc(S(=O)(=O)N2CCN(c3ccccc3F)CC2)cc1`, the inhibition was 8.35%.
To `Cn1ccc(NC(=O)c2cc3c(s2)CCC(C(C)(C)C)C3)n1` (stereo not drawn) belongs 49.2%; to `Cc1ccc(C(O)c2ncc(-c3ccc(C(F)(F)F)cc3)[nH]2)cc1F` (stereo not drawn), 61.8% (active).
To `CC(C)c1cc(C(=O)N2CCCC(C(=O)c3ccc4ccccc4c3)C2)on1` (stereo not drawn) belongs 15.6%.
The figure for `O=C(CSc1nnc(SCC(=O)NC2CCCC2)s1)NC1CCCC1` is -2.28%; for `COc1ccccc1NC(=O)N(Cc1ccsc1)C1CC1` it is 16%; for `CCCCN=C1NN=C(C23CC4CC(CC(C4)C2)C3)C(C)S1` (stereo not drawn) it is 82.7% (active).
With `CC(=O)Nc1sc2c(c1-c1nc3ccccc3s1)CCN(C(C)C)C2`, the inhibition was 68.3% (active).
The figure for `CN(C)S(=O)(=O)n1cc(/C=C/c2nc(N)nc(-c3ccccc3O)n2)c2ccccc21` is 13.7%.
To `Cc1ccc(-c2ccsc2C(=O)NS(=O)(=O)N2CCCCC2)cc1` belongs 20.7%; to `CC(NCc1nnc(-c2cccc(Br)c2)o1)c1cccc(F)c1` (stereo not drawn), -7.48%; to `OCC1CCCN(c2ncnc3sc4c(c23)CCCC4)C1` (stereo not drawn), 20.6%.
To `O=c1c(Cl)c(Cl)cnn1-c1ccc(N2CCOC(c3ccccc3)C2)c(Cl)c1` (stereo not drawn) belongs 16.1%.
On to `CC1CCC(C(C)C)c2[nH]nc(-c3ccccc3O)c21` (stereo not drawn), for which the inhibition was 4.33%.
The figure for `CCN1CCc2c(sc(NC(=O)c3ccccc3)c2-c2nc3ccccc3s2)C1` is 100% (active); for `Cc1cc(NC(=O)COc2ccc(C3=CCN(C(N)=O)CC3)cc2)ccc1Br` it is -21.6%.
To `CC(C)c1cccc(-c2nc3c(NCCc4ccncc4)nccc3[nH]2)c1` belongs 51.9% (active).
To `CCOC(=O)C1=C(COC(=O)c2ccc([N+](=O)[O-])s2)NC(=O)NC1C` (stereo not drawn) belongs 21.7%.
As to `O=C(NCC1Cc2ccccc2O1)c1ccc(Cl)s1` (stereo not drawn), the inhibition is 53.1% (active).
The figure for `Cc1ccc(S(=O)(=O)NCC2CCN(c3ccccc3)C2)c(C)c1` (stereo not drawn) is 52.8% (active); for `OCC1O[C@H]([S-])[C@@H](O)C(O)[C@@H]1O.[Au+]` (stereo partly drawn) it is 5.4%; for `O=C(Nc1ccc(Cl)cc1)c1c(Cl)nsc1Cl` it is 68.1% (active).
Turning to `O=C(C1=C2SC=C(c3ccc(Br)cc3)N2CC1)c1ccc2c(c1)OCO2`, the inhibition was -40.9%.
For `CN(Cc1ccc(C#N)cc1)C(=O)CCc1ccc(C(C)(C)C)cc1`, the inhibition was 74.3% (active).
To `COCc1cc(C)nc(N/N=C\c2ccccc2[N+](=O)[O-])c1C#N` belongs -18.7%; to `O=C1OC2(CCCCC2)OC(=O)C1=CNc1ccc2ccccc2c1`, 48.9%; to `O=C(O)c1sc2cc(Cl)ccc2c1Cl`, 87.1% (active).
The figure for `CCN1c2ccccc2N(C)[C@]1(C)c1ccccc1` is 68.3% (active).
The figure for `COc1c(N2CCNC(C)C2)c(F)cc2c(=O)c(C(=O)O)cn(C3CC3)c12` (stereo not drawn) is 98% (active); for `CCOc1ccc(Nc2ncnc3c2nnn3C)cc1` it is 16.3%.
Regarding `CC1(C)C2CCC1(C)C(NC(=O)COc1ccccc1Cl)C2` (stereo not drawn), the inhibition was 91.4% (active).
To `O=S(=O)(c1cc(Br)ccc1Br)N1CCCc2ccccc21` belongs 7.14%; to `C=CCn1c(COc2ccc3ccccc3c2)nc2ccccc21`, 26.8%.
The figure for `CCc1ccc(Nc2nnc(SCC(N)=O)s2)cc1` is 36.7%; for `Cc1[nH]ccc2c1[nH]c1cc(=O)ccc12` it is 90.6% (active); for `O=C(CSc1nnnn1-c1ccccc1)NNC(=O)c1ccc(O)cc1O` it is 11.6%.
